Among the data in PubChem BioAssay are growth inhibition, inhibition and outcome values, retold here.

Test [1] in a line: antimalarial activity against Dd2 strain (AID 2302;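 active = growth inhibition above 50% at the single 2 µM test dose, taken to imply half-maximal potency below 2 µM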;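 also: 0% = DMSO untreated growth and 100% = chloroquine plus artemisinin killed control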). The conditions noted are these: P. falciparum Dd2 in RBCs, LDH growth readout, 72 h; at 2 µM; hits give high values.
A short description of test [2]: human hepatoma cell viability loss – ATP luminescence, cytotoxicity control for P. falciparum antimalarial project, primary screen (AID 2303;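 active = inhibition above 50%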;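 also: 0% = DMSO wells and 100% = digitonin-killed cells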). The conditions noted are these: HepG2 viability, 24-48 h, at 10 µM, hits give high values.
Test [3] deals with L-lactate dehydrogenase (Plasmodium falciparum (isolate CDC / Honduras)) (UniProt Q27743). Put plainly: PfLDH activity inhibition – cell lysate, 3D7 strain, counter-screen for P. falciparum growth inhibition project (AID 2304).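 Also: 0% = vehicle and 100% = reference inhibitor.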 Particulars: P. falciparum 3D7 crude extract, LDH APAD/NBT absorbance; at 2 µM; hits give high values. Background: A counterscreen serves to expose hits that act by an unwanted route or on another target.
L-lactate dehydrogenase (Plasmodium falciparum (isolate CDC / Honduras)), sequence (Q27743 whole entry, looked up): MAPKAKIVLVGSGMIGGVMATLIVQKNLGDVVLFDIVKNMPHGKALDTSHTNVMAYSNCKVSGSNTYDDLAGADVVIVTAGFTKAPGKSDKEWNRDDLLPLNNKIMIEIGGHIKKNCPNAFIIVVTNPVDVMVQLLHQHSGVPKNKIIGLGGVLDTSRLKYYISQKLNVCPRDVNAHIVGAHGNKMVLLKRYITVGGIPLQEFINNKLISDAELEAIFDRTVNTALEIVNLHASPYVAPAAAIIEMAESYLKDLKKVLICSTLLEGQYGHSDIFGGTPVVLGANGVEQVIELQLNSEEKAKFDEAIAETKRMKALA

Test [4] is described as follows: inhibition of 3D7 malaria parasite growth – strain 3D7 (AID 2306).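 Also: 0% = DMSO wells and 100% = chloroquine plus artemisinin control wells.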 The conditions noted are these: P. falciparum 3D7 erythrocytic growth, LDH absorbance, 72 h; at 2 µM; hits give high values.
Test [5] addresses Calcium-dependent protein kinase 1 (Plasmodium falciparum (isolate 3D7)) (UniProt P62344). Put plainly: PfCDPK1 kinase inhibitors, biochemical, TCAMS library (AID 1159585; cut-off not given, nearly all actives have IC50 up to about 0.98 µM;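 also: inhibitors leave more ATP so luminescence rises with inhibition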). Particulars: recombinant PfCDPK1, Kinase-Glo ATP depletion luminescence. A general note: Kinase-Glo measures the ATP left after a reaction by luminescence.
For test [6], the target named is Plasmodium falciparum protein kinase 6 (PK6, PF3D7_1337100) (UniProt Q8IDW1). The experiment in a line: PfPK6 kinase inhibitors, biochemical, TCAMS library (AID 1159586). The conditions noted are these: recombinant PfPK6, Kinase-Glo ATP depletion luminescence.
Plasmodium falciparum protein kinase 6 (PK6, PF3D7_1337100), sequence (Q8IDW1 1-305): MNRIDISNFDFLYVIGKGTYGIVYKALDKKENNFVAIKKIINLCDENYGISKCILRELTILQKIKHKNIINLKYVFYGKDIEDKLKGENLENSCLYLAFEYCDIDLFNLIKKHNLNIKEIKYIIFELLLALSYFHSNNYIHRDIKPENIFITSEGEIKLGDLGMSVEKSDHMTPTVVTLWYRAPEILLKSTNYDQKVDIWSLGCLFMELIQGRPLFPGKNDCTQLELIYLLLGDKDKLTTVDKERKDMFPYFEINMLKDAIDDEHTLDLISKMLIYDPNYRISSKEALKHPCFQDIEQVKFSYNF
Test [7] concerns the target Protein kinase 7 (PK7), Plasmodium falciparum 3D7 (PF3D7_0213400) (UniProt Q7YTF7). The experiment in a line: inhibition of Plasmodium PK7 catalytic activity – biochemical, TCAMS antimalarial set, Kinase-Glo luminescence (AID 1159587). Particulars: recombinant PfPK7, Kinase-Glo ATP depletion luminescence.
The target in test [8] is Calcium-dependent protein kinase 4 (Plasmodium falciparum (isolate 3D7)) (UniProt Q8IBS5). The experiment in a line: PfCDPK4 kinase inhibitors, biochemical, TCAMS library (AID 1159588; cut-off not given, nearly all actives have IC50 up to about 0.91 µM). Particulars: recombinant PfCDPK4, Kinase-Glo ATP depletion luminescence.
Calcium-dependent protein kinase 4 (Plasmodium falciparum (isolate 3D7)), sequence (Q8IBS5 whole entry, looked up): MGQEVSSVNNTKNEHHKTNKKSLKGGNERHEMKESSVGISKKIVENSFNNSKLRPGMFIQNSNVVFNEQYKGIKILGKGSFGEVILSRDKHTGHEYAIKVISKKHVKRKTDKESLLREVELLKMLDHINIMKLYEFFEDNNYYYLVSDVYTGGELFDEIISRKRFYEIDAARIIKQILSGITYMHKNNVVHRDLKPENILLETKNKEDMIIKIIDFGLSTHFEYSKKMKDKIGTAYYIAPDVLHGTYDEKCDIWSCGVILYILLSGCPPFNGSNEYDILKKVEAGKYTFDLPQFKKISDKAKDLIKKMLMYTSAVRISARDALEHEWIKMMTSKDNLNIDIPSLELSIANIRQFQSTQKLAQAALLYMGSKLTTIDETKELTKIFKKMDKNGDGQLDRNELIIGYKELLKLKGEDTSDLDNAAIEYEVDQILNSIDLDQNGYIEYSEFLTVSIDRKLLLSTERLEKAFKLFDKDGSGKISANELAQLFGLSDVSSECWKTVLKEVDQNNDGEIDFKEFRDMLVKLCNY

Values without a mark were called inactive. For part of these data: Potency and affinity values are given separately. Active and inactive are the calls of the source. Unless noted, no rule for the calls is given here.

Protein kinase 7 (PK7), Plasmodium falciparum 3D7 (PF3D7_0213400), sequence (Q7YTF7 1-343): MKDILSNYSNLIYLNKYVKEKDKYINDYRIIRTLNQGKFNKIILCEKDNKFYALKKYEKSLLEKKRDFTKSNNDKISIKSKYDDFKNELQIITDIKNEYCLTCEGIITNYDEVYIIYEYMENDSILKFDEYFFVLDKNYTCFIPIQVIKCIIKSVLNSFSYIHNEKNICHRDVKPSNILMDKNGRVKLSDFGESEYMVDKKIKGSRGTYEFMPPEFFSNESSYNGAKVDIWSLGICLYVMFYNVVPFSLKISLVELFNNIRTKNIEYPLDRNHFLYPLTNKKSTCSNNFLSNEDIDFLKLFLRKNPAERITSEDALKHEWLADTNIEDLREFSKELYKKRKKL
Calcium-dependent protein kinase 1 (Plasmodium falciparum (isolate 3D7)), sequence (P62344 whole entry, looked up): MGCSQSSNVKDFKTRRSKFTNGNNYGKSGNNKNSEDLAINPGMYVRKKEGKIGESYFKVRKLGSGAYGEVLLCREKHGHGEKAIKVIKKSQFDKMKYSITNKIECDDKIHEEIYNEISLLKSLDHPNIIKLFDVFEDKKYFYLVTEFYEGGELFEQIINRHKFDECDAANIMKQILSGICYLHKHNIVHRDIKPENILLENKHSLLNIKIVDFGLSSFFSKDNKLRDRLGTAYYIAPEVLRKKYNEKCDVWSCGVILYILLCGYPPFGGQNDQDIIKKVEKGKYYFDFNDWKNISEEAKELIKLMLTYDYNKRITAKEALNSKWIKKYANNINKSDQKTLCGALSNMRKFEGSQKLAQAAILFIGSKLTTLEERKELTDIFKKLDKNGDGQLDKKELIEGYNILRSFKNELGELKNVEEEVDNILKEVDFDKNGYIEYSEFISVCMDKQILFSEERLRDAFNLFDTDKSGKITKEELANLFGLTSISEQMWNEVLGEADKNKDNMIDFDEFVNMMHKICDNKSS

As usually defined, the inhibition is the relative decrease from the control value, in per cent. Consider `CCSc1nnc(C2CCCN(CC(=O)Nc3cc(C(F)(F)F)ccc3Cl)C2)n1CC` (centres undefined), for which the growth inhibition in test [1] is 96% (active); in test [4], 99% (active). The results for the inhibition in test [2] and in test [3] were 0% and 5%, respectively. Besides, the outcome in test [5], in test [6], in test [7] and in test [8] was inactive.
As to `Cc1noc(C)c1CN1CCCN(c2ccc3c(c2)CCN(Cc2ccc(-c4ncc[nH]4)cc2)CC3)CC1`, the growth inhibition is 39% in test [1] and 98% (active) in test [4]. Further, the figures for the inhibition in test [2] and in test [3] were 1% and 2%, respectively. The outcome in test [5], in test [6], in test [7] and in test [8] was inactive.
As to `O=C(Nc1ccc2ccccc2c1)N1CCC(NCc2cccc([N+](=O)[O-])c2)CC1`, the growth inhibition in test [1] was -3%; in test [4], 98% (active). In addition, the inhibition in test [2] was -1%; in test [3] it was 2%. Besides, the result in test [5], in test [6], in test [7] and in test [8] was inactive.
